The values that follow come from PubChem BioAssay AID1259313 (Sanford-Burnham Center for Chemical Genomics, 2017).

Each structure is given as a SMILES string. Among all 340,000 compounds or so, about 8,500 (2.5%) were called active. This is one part of a sample in which actives are shown more often than they occur.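 How the source made its calls: active means melting temperature shift of at least 10% of the positive control shift, at one fixed dose; inactive means the rest.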

The test system of the assay is Glutamate receptor ionotropic, NMDA 3A (GRIN3A) ligand-binding domain. Kind of assay: NR3A LBD thermal stabilization by compounds – biophysical, differential scanning fluorimetry, uHTS, primary screen (AID 1259313). The following applies: at 25 µM, active compounds read high, 0% = protein alone, 100% = glycine-bound protein.
As to `COCC(C)N=CC1=C(O)CC(C)(C)CC1=O` (stereo not drawn), the Tm shift relative to glycine control was 1.32% (inactive).
As to `O=C(CCN1C(=O)C2C3C=CC(C3)C2C1=O)Oc1ccc2ccccc2c1` (stereo not drawn), the Tm shift relative to glycine control was -2.31% (inactive).
With `NS(=O)(=O)c1ccc(CCNC(=O)CCCn2c(SCC(=O)N3CCCC3)nc3ccsc3c2=O)cc1`, the Tm shift relative to glycine control was -0.96% (inactive).
Turning to `Cc1ccc(NC(=O)CC2C(=O)N(Cc3ccccc3)C(=S)N2NC(=O)c2cccc(F)c2)c(C)c1` (stereo not drawn), the Tm shift relative to glycine control is 19.1% (active).
`Cc1cccc(C(=O)Nc2ccc(C(=O)N/N=C/c3cccc(C)n3)cc2)c1`: the Tm shift relative to glycine control was -13.7% (inactive).
For `COc1ccc(C(=O)Nc2sc(C)c(C)c2CN2CCOCC2)cc1`, the Tm shift relative to glycine control is -2.24% (inactive).
Take `COc1ccc(OC)c(-c2csc(NC(=O)C3=NNC(=O)CC3)n2)c1`: the Tm shift relative to glycine control is -2.68% (inactive).
With `COc1ccc(OC)c(NC(=O)C2CCCN2S(=O)(=O)c2cccc3nsnc23)c1` (stereo not drawn), the Tm shift relative to glycine control was 13.4% (active).
Under `COC1=CCC2([N+](=O)[O-])CN(CC(=O)O)CC1([N+](=O)[O-])C2` (stereo not drawn) stands -3.94% (inactive).
Turning to `COC(=O)Nc1sc2nc(C)cc(C)c2c1-n1cccc1`, the Tm shift relative to glycine control was -4.15% (inactive).
For `Cc1cc(Cl)ccc1N1C(=O)CC(SCCC(=O)O)C1=O` (stereo not drawn), the Tm shift relative to glycine control is 2.57% (inactive).
In the case of `CC(CNc1ccc([N+](=O)[O-])cc1)NC(=O)c1ccccc1Br` (stereo not drawn) it was 2.55% (inactive); in that of `CCOc1ccccc1N1CCN(C(=O)COc2ccc3c(C)cc(=O)oc3c2)CC1`, -4.48% (inactive); in that of `S=C(Nc1ccccc1)Nc1ccc2ccccc2c1`, 12.3% (active).
In the case of `CN(C)c1ccc(NC(=O)CSc2n[nH]c(-c3ccco3)n2)cc1`, the Tm shift relative to glycine control is 0.92% (inactive).
For the compound `Fc1ccc(/C=N/n2c(COc3ccccc3)n[nH]c2=S)cc1`, the Tm shift relative to glycine control was -0.74% (inactive).
In the case of `O=C(NCCN1C(=O)C2C3C=CC(C3)C2C1=O)Nc1ccccn1` (stereo not drawn) it was -0.55% (inactive); in that of `O=C(COC(=O)c1c2c(nc3ccccc13)/C(=C\c1cccs1)CCC2)Nc1ccccc1Cl`, 14.6% (active).
As to `O=C(CN1CCN(S(=O)(=O)c2ccc3ccccc3c2)CC1)NC(=O)NC1CCCCC1`, the Tm shift relative to glycine control is -9.92% (inactive).
In the case of `CCOC(=O)C1=CN(Cc2ccc(Br)cc2)S(=O)(=O)N(C)C1C` (stereo not drawn), the Tm shift relative to glycine control was 16.8% (active).
With `O=C(NCCNc1ccc([N+](=O)[O-])cc1Cl)c1ccccc1F`, the Tm shift relative to glycine control is -1.3% (inactive).
Turning to `Oc1ccc(-c2nnc(Nc3ccccc3)c3ccccc23)cc1`, the Tm shift relative to glycine control is -0.38% (inactive).
As to `CCC/C(O)=C1\C(=O)CC(C)(C)CC1=Nc1ccccc1OC`, the Tm shift relative to glycine control was -0.4% (inactive).
Under `N#CC1=C(N)Oc2cc(N)ccc2C1c1ccccc1` (stereo not drawn) stands -2.17% (inactive); under `Cc1cccc(NC(=O)NC(=S)NC(=O)c2ccccc2)c1`, 20.6% (active); under `COc1ccc(N(CC(=O)Nc2ccc(C)cc2C)S(=O)(=O)c2ccccc2[N+](=O)[O-])c(OC)c1`, -2.12% (inactive).
As to `COc1cc(OC)cc(C(=O)N[C@H](C(=O)NNC(=O)c2ccc(Br)cc2)C(C)C)c1`, the Tm shift relative to glycine control was 13.6% (active).
In the case of `O=C1c2ccccc2C(=O)N1CC1c2ccccc2CCN1S(=O)(=O)c1ccccc1` (stereo not drawn) it was -1.14% (inactive); in that of `NS(=O)(=O)c1ccc(NC(=S)N2CCCC2)cc1`, -6.36% (inactive); in that of `CSCCC(NS(=O)(=O)c1ccc(C)cc1)C(=O)N(C)CC(=O)Nc1ccccc1Br` (stereo not drawn), 0.34% (inactive).
As to `COC(=O)CNC(c1ccccc1Cl)c1cc(Br)ccc1NC(=O)CCN1CCOCC1` (stereo not drawn), the Tm shift relative to glycine control is -6.58% (inactive).
As for `Cn1cccc1C(=O)NC(=O)COC(=O)Cc1coc2ccc3ccccc3c12`, the Tm shift relative to glycine control is 711% (active).
Turning to `O=C(CSc1ccccc1)Nc1nnc(/C=C/c2ccccc2)s1`, the Tm shift relative to glycine control was -4.65% (inactive).
In the case of `Cc1ccc(-c2csc(NCCc3nc4cc(Cl)c(Cl)cc4n3CCOCCO)n2)cc1`, the Tm shift relative to glycine control is -1.81% (inactive).
Regarding `COc1ccc(CCNC(=O)CCc2ccccc2O)cc1OC`, the Tm shift relative to glycine control is 19.5% (active).
Consider `O=S(=O)(Cc1cc(Cl)nc(-c2cccnc2)n1)c1ccccc1`, for which the Tm shift relative to glycine control is 1.48% (inactive).
`COc1ccc(C)cc1Nc1n[n+](-c2ccccc2)c(-c2cccc(Cl)c2Cl)s1`: the Tm shift relative to glycine control was 4.85% (inactive).
`O=C(c1ccccc1)C(Cn1cncn1)C(Sc1ccccc1)c1ccccc1` (stereo not drawn): the Tm shift relative to glycine control was 0.35% (inactive).
Under `O=C(N/N=C/c1ccsc1)c1cc(O)cc(O)c1` stands -11.7% (inactive); under `CCN1CC(CN(C)Cc2nc(-c3ccc(Cl)cc3)no2)CC1=O` (stereo not drawn), -0.89% (inactive); under `S=c1[nH]nc(-c2cccs2)n1/N=C/c1cn(-c2ccccc2)nc1-c1ccc(Cl)cc1`, 15.2% (active).
With `COCCCNC(=S)N(Cc1ccccc1)Cc1ccc(F)cc1`, the Tm shift relative to glycine control is 0.84% (inactive).
In the case of `Cc1cc(NS(=O)(=O)c2ccc(NC(=O)C(C)Oc3cccc(C)c3C)cc2)nc(C)n1` (stereo not drawn), the Tm shift relative to glycine control was 3.5% (inactive).
`O=S(=O)(c1ccc(Cl)cc1)N1CCCN(c2ccc(C(F)(F)F)cn2)CC1`: the Tm shift relative to glycine control is -4.38% (inactive).
With `COCCn1nnnc1C(c1ccccc1Cl)N1CCN(c2ccccc2OC)CC1` (stereo not drawn), the Tm shift relative to glycine control is 2.04% (inactive).
Under `CCOc1cc(-c2cc(-c3ccc(NC(C)=O)cc3)nc(N)c2C#N)ccc1O` stands -13.2% (inactive); under `COc1ccc(CCNC(=O)CSCc2ccc(Br)cc2)cc1OC`, 0.53% (inactive); under `Cc1c(Nc2nc3ccccc3nc2NS(=O)(=O)c2cccs2)c(=O)n(-c2ccccc2)n1C`, 0.52% (inactive).
Under `COc1cc(NC(=O)c2cccs2)ccc1NC(=O)c1ccccc1Cl` stands 11.9% (active); under `Cc1ccc(Nc2ccccc2N)cc1`, 0.92% (inactive).
Turning to `COc1ccc(Oc2coc3cc(OC(=O)c4cncc(Br)c4)ccc3c2=O)cc1`, the Tm shift relative to glycine control is -4.3% (inactive).
Turning to `COc1cc(Cl)c(C)cc1NC(=O)[C@@H]1CCCN1C(=O)c1cccs1`, the Tm shift relative to glycine control is -1.61% (inactive).
Regarding `O=C(Nc1ccccc1-c1ccccc1)c1cccs1`, the Tm shift relative to glycine control was -0.76% (inactive).
Take `O=C(NN=CC=Cc1ccccc1)C(O)C(O)C(=O)NN=CC=Cc1ccccc1` (stereo not drawn): the Tm shift relative to glycine control was 3.13% (inactive).
Take `COc1cccc2c1C(=O)c1c(O)c3c(c(O)c1C2=O)CC(O)(C(C)=NNC(=O)c1ccc(Cl)c(Cl)c1)CC3OC1CC(N)C(O)C(C)O1` (stereo not drawn): the Tm shift relative to glycine control was -18.1% (inactive).
On to `CC(=O)c1ccc(NC(=O)CCNS(=O)(=O)c2cc(Br)cnc2N)cc1`, for which the Tm shift relative to glycine control is -12.8% (inactive).
In the case of `Cc1ccc(C(=O)/C=C/Nc2ccc(S(=O)(=O)Nc3onc(C)c3C)cc2)cc1`, the Tm shift relative to glycine control is -6.78% (inactive).
Consider `CC1(C)CC(=O)C=C(NCCCN2CCCC2=O)C1`, for which the Tm shift relative to glycine control was -0.27% (inactive).
